Laboratory results taken from PubChem BioAssay AID1159580 (chemical genetic matrix, 2015).
Where “and” joins values, the source holds several entries; their conditions need not be identical. Identical values can stand only once. Among all 5,500 compounds or so, about 2,000 (36%) were called active. Roughly 18% stayed inconclusive and do not appear here. Cut-off read from the data, not from the text of the source: active = normalized growth mostly below about 0.91 (no sharp cut-off); inconclusive = no clear call, values can overlap the other calls; inactive = mostly above about 0.92. The list shows a part of the results.

Assay: chemical genetic growth profiling, strain panel (AID 1159580);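 note: tested at 20 µM; growth read once vehicle control cultures reached saturation at 30 °C; 1 = growth at the plate median or of vehicle wells; lower values mean less growth of the strain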
Conditions: S. cerevisiae deletion strains, growth OD

Measured: normalized growth

C[C@@H]1O[C@@H](OC[C@H]2OC(Oc3c(-c4ccc(O)c(O)c4)oc4cc(O)cc(O)c4c3=O)[C@H](O)[C@@H](O)[C@@H]2O)[C@H](O)[C@H](O)[C@H]1O (stereo not given in full)
inactive: locus YAL013W, strain DEP1, stronger effect = lower value 0.995 | locus YAL021C, strain ccr4, stronger effect = lower value 0.964 | locus YAL026C, strain drs2, stronger effect = lower value 0.993 | locus YAL030W, strain snc1, stronger effect = lower value 0.998 | locus YBL061C, strain skt5, stronger effect = lower value 1.01 | locus YBR009C, strain hhf1, stronger effect = lower value 0.994 | locus YBR021W, strain FUR4, stronger effect = lower value 1.03 | locus YBR023C, strain chs3, stronger effect = lower value 1 | locus YBR171W, strain sec66, stronger effect = lower value 1 | locus YBR229C, strain ROT2, stronger effect = lower value 1.01 | locus YBR231C, strain swc5, stronger effect = lower value 1 | locus YBR279W, strain paf1, stronger effect = lower value 0.996 | locus YCL011C, strain gbp2, stronger effect = lower value 0.98 | locus YCL016C, strain dcc1, stronger effect = lower value 0.982 | locus YCL029C, strain bik1, stronger effect = lower value 0.988 | locus YCL061C, strain MRC1, stronger effect = lower value 1.01 | locus YCL069W, strain vba3, stronger effect = lower value 1.01 | locus YCR088W, strain abp1, stronger effect = lower value 1.01 | locus YDL005C, strain med2, stronger effect = lower value 1 | locus YDL035C, strain GPR1, stronger effect = lower value 0.975 | locus YDL040C, strain nat1, stronger effect = lower value 1 | locus YDL074C, strain BRE1, stronger effect = lower value 0.949 | locus YDL101C, strain DUN1, stronger effect = lower value 1 | locus YDL185W, strain tfp1, stronger effect = lower value 0.941 | locus YDL192W, strain arf1, stronger effect = lower value 0.989 | locus YDR001C, strain nth1, stronger effect = lower value 0.986 | locus YDR069C, strain doa4, stronger effect = lower value 1 | locus YDR101C, strain arx1, stronger effect = lower value 0.983 | locus YDR137W, strain rgp1, stronger effect = lower value 0.974 | locus YDR150W, strain NUM1, stronger effect = lower value 0.996 | locus YDR159W, strain sac3, stronger effect = lower value 1.07 | locus YDR162C, strain NBP2, stronger effect = lower value 1.01 | locus YDR195W, strain ref2 1 | locus YDR297W, strain sur2, stronger effect = lower value 1.01 | locus YDR318W, strain mcm21, stronger effect = lower value 1 | locus YDR334W, strain swr1, stronger effect = lower value 1 | locus YDR335W, strain msn5, stronger effect = lower value 0.979 | locus YDR388W, stronger effect = lower value 1 | locus YDR392W, strain spt3, stronger effect = lower value 0.979 | locus YDR502C, strain sam2, stronger effect = lower value 1.01 | locus YEL003W, strain gim4, stronger effect = lower value 1.01 | locus YEL037C, strain rad23, stronger effect = lower value 1.01 | locus YEL061C, strain CIN8 (second series), stronger effect = lower value 1 | locus YEL061C, strain CIN8, stronger effect = lower value 1.01 | locus YER015W, strain faa2, stronger effect = lower value 0.973 | locus YER016W, strain bim1, stronger effect = lower value 1 | locus YER110C, stronger effect = lower value 0.985 | locus YER111C, strain swi4, stronger effect = lower value 0.994 | locus YER155C, strain BEM2 (second series), stronger effect = lower value 1.09 | locus YER155C, strain BEM2, stronger effect = lower value 1 | locus YER167W, strain BCK2, stronger effect = lower value 1.01 | locus YFR010W, strain ubp6, stronger effect = lower value 1 | locus YGL078C, strain dbp3, stronger effect = lower value 0.971 | locus YGL086W, strain mad1, stronger effect = lower value 0.997 | locus YGL167C, strain pmr1, stronger effect = lower value 0.975 | locus YGL173C, strain kem1, stronger effect = lower value 1.02 | locus YGL227W, strain vid30, stronger effect = lower value 1 | locus YGL240W, strain doc1, stronger effect = lower value 1.04 | locus YGL248W, strain PDE1, stronger effect = lower value 1.03 | locus YGL253W, strain hxk2, stronger effect = lower value 0.991 | locus YGR078C, strain PAC10, stronger effect = lower value 1.03 | locus YGR135W, strain pre9, stronger effect = lower value 1.03 | locus YGR252W, strain gcn5, stronger effect = lower value 1.09 | locus YHR013C, strain ard1, stronger effect = lower value 0.979 | locus YHR027C, strain rpn1, stronger effect = lower value 0.985 | locus YHR030C, strain SLT2, stronger effect = lower value 0.992 and 1.1 | locus YHR079C, strain IRE1 (second series), stronger effect = lower value 0.98 | locus YHR079C, strain IRE1, stronger effect = lower value 1.07 | locus YHR094C, strain hxt1, stronger effect = lower value 0.997 | locus YHR129C, strain ARP1, stronger effect = lower value 1.01 | locus YHR142W, strain chs7, stronger effect = lower value 0.969 | locus YHR200W, strain rpn10, stronger effect = lower value 1 | locus YIL066C, strain RNR3, stronger effect = lower value 1 | locus YIL073C, strain SPO22, stronger effect = lower value 0.99 | locus YIL125W, strain kgd1, stronger effect = lower value 0.994 | locus YIR030C, strain dcg1, stronger effect = lower value 0.997 | locus YJL092W, strain hpr5, stronger effect = lower value 1 | locus YJL095W, strain BCK1 (second series), stronger effect = lower value 1 | locus YJL095W, strain BCK1, stronger effect = lower value 1.07 and 1.06 | locus YJL115W, strain asf1, stronger effect = lower value 0.968 | locus YJL129C, strain trk1, stronger effect = lower value 0.987 | locus YJL134W, strain LCB3, stronger effect = lower value 0.997 | locus YJL154C, strain vps35, stronger effect = lower value 0.999 | locus YJL164C, strain tpk1, stronger effect = lower value 0.974 | locus YJL166W, strain qcr8, stronger effect = lower value 1.02 | locus YJL168C, strain set2, stronger effect = lower value 0.996 | locus YJL187C, strain SWE1 (second series), stronger effect = lower value 1.01 | locus YJL187C, strain SWE1, stronger effect = lower value 0.999 | locus YJR043C, strain POL32, stronger effect = lower value 1 | locus YJR066W, strain TOR1, stronger effect = lower value 1 | locus YJR075W, strain HOC1, stronger effect = lower value 1.02 | locus YKL009W, strain mrt4, stronger effect = lower value 1.11 | locus YKL068W, stronger effect = lower value 0.982 | locus YKL085W, strain MDH1 (second series), stronger effect = lower value 0.992 | locus YKL085W, strain MDH1, stronger effect = lower value 0.992 | locus YKL160W, strain elf1, stronger effect = lower value 0.976 | locus YKR001C, strain vps1, stronger effect = lower value 1.01 | locus YKR026C, strain gcn3, stronger effect = lower value 1 | locus YKR091W, strain srl3, stronger effect = lower value 0.996 | locus YLL001W, strain dnm1, stronger effect = lower value 0.942 | locus YLL026W, stronger effect = lower value 0.997 | locus YLL041C, strain sdh2, stronger effect = lower value 0.995 | locus YLR027C, strain aat2, stronger effect = lower value 1.01 | locus YLR039C, strain RIC1, stronger effect = lower value 0.979 | locus YLR058C, strain SHM2, stronger effect = lower value 1.03 | locus YLR102C, strain apc9, stronger effect = lower value 1 | locus YLR113W, strain HOG1, stronger effect = lower value 1.03 | locus YLR221C, strain rsa3, stronger effect = lower value 1.06 | locus YLR258W, strain gsy2, stronger effect = lower value 1.02 | locus YLR262C, strain YPT6 (second series), stronger effect = lower value 1.03 | locus YLR262C, strain YPT6, stronger effect = lower value 0.99 | locus YLR268W, strain sec22, stronger effect = lower value 0.977 | locus YLR320W, strain mms22, stronger effect = lower value 1.08 | locus YLR330W, strain CHS5, stronger effect = lower value 0.999 | locus YLR342W, strain FKS1 (second series), stronger effect = lower value 1 | locus YLR342W, strain FKS1, stronger effect = lower value 1.01 | locus YLR357W, strain rsc2, stronger effect = lower value 0.955 | locus YLR370C, strain arc18, stronger effect = lower value 1.01 | locus YLR371W, strain rom2, stronger effect = lower value 0.995 | locus YLR384C, strain iki3, stronger effect = lower value 0.993 | locus YLR418C, strain cdc73, stronger effect = lower value 1.03 | locus YML016C, strain PPZ1, stronger effect = lower value 1.01 | locus YML032C, strain rad52, stronger effect = lower value 1.03 | locus YML120C, strain ndi1, stronger effect = lower value 0.972 | locus YML124C, strain tub3, stronger effect = lower value 0.993 | locus YMR078C, strain ctf18, stronger effect = lower value 0.999 | locus YMR125W, strain sto1, stronger effect = lower value 0.965 | locus YMR129W, stronger effect = lower value 1.01 | locus YMR205C, strain PFK2, stronger effect = lower value 1 | locus YMR223W, strain ubp8, stronger effect = lower value 1.01 | locus YMR231W, strain pep5, stronger effect = lower value 1 | locus YMR307W, strain GAS1, stronger effect = lower value 1.03 | locus YNL067W, strain RPL9B, stronger effect = lower value 1.01 | locus YNL071W, strain lat1, stronger effect = lower value 1.02 | locus YNL183C, strain NPR1, stronger effect = lower value 0.999 | locus YNL209W, strain ssb2, stronger effect = lower value 0.939 | locus YNL233W, strain BNI4, stronger effect = lower value 1.02 | locus YNL248C, strain rpa49, stronger effect = lower value 1.01 | locus YNL250W, strain rad50, stronger effect = lower value 0.963 | locus YNL271C, strain bni1, stronger effect = lower value 0.987 | locus YNL298W, strain CLA4, stronger effect = lower value 0.982 | locus YNL307C, strain MCK1, stronger effect = lower value 0.987 | locus YNL322C, strain KRE1 (second series), stronger effect = lower value 0.997 | locus YNL322C, strain KRE1, stronger effect = lower value 1.01 | locus YNR049C, strain mso1, stronger effect = lower value 0.998 | locus YNR052C, strain pop2, stronger effect = lower value 1.01 | locus YOL006C, strain TOP1, stronger effect = lower value 1.03 | locus YOL012C, strain htz1 0.939 | locus YOL147C, strain pex11, stronger effect = lower value 1 | locus YOR001W, strain rrp6, stronger effect = lower value 1.03 | locus YOR061W, strain CKA2, stronger effect = lower value 1.01 | locus YOR069W, strain VPS5, stronger effect = lower value 0.994 | locus YOR070C, strain gyp1, stronger effect = lower value 0.999 | locus YOR080W, strain dia2, stronger effect = lower value 1.01 | locus YOR083W, strain WHI5, stronger effect = lower value 0.97 | locus YOR106W, strain vam3, stronger effect = lower value 0.877 | locus YOR136W, strain idh2, stronger effect = lower value 0.99 | locus YOR144C, strain elg1, stronger effect = lower value 1.01 | locus YOR184W, strain ser1, stronger effect = lower value 1 | locus YOR231W, strain MKK1, stronger effect = lower value 1.05 | locus YOR265W, strain rbl2, stronger effect = lower value 1.01 | locus YOR270C, strain vph1, stronger effect = lower value 1 | locus YOR290C, strain snf2, stronger effect = lower value 0.959 | locus YOR316C, strain cot1, stronger effect = lower value 0.999 | locus YPL051W, strain arl3, stronger effect = lower value 0.971 | locus YPL078C, strain atp4, stronger effect = lower value 0.941 | locus YPL106C, strain sse1, stronger effect = lower value 0.999 | locus YPL240C, strain hsp82, stronger effect = lower value 1 | locus YPL256C, strain CLN2, stronger effect = lower value 1.09 | locus YPR119W, strain clb2, stronger effect = lower value 1 | locus YPR141C, strain kar3, stronger effect = lower value 0.994 | locus YPR163C, strain tif3, stronger effect = lower value 0.998 | locus YPR167C, strain met16, stronger effect = lower value 0.991 | strain wtn01, stronger effect = lower value 0.975
active: locus YMR058W, strain fet3, stronger effect = lower value 0.881
